40 molecules from PubChem BioAssay AID694 (Emory University Molecular Libraries Screening Center, 2007) can be followed below.

The campaign covered roughly 1,300 compounds. About 25 (2%) were called active. The rule behind the calls is not given here. This excerpt belongs to a sample that is enriched for actives.

The target of this experiment is Estrogen receptor (Homo sapiens) (UniProt P03372). Description: ERα coactivator peptide binding inhibitors, primary screen, biochemical, LOPAC library, TR-FRET (AID 694).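 Note: receptor was agonist-bound with estradiol present during the assay.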 To be noted: TR-FRET ERalpha-coactivator peptide binding, stronger effect = higher value. Background: TR-FRET usually uses a lanthanide donor and a delayed reading to cut background.
Sequence of Estrogen receptor (Homo sapiens) (P03372 whole entry, looked up): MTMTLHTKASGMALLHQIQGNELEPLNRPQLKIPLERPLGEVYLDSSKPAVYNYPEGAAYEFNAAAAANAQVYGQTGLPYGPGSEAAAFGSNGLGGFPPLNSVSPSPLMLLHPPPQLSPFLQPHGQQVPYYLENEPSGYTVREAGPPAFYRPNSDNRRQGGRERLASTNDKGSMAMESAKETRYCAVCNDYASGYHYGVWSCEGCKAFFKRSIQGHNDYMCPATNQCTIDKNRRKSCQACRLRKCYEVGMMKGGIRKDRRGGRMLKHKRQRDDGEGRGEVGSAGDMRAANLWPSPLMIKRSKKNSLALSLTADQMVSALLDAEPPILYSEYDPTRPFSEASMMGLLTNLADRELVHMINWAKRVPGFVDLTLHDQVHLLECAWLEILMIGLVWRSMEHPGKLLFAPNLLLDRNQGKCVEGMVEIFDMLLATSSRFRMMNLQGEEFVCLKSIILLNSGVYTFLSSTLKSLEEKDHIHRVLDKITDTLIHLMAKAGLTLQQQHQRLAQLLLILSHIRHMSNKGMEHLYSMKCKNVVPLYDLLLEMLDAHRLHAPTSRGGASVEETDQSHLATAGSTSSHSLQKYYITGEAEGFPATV

Turning to `CSc1nc(N)c2ncn([C@@H]3O[C@H](COP(=O)(O)OP(=O)(O)O)[C@H](O)C3O)c2n1` (stereo not given in full), the inhibition (in general, the drop in the measured response relative to a control, in per cent) runs as follows: (at 45 µM) 2.87% (inactive); (inhibition, at 15 µM) -1.28%.

Regarding `COC(=O)[C@H](NC(=O)c1cc(-c2ccccc2)nc2ccccc12)c1ccccc1`, the inhibition is, setting by setting: (at 45 µM) 1.85% (inactive); (inhibition, at 15 µM) 2.38%.

Take `C=CC[C@H](N)C(=O)O`: the inhibition runs as follows: (at 45 µM) -2.53% (inactive); (inhibition, at 15 µM) -5.06%.

`CC(C)COCC(CN(Cc1ccccc1)c1ccccc1)N1CCCC1` (stereo not given): the inhibition is -5.09% (inactive) (at 45 µM) and 4.06% (inhibition, at 15 µM).

As to `Cc1cc(N)c2ccccc2[n+]1CCCCCCCCCCCCCC[n+]1c(C)cc(N)c2ccccc21`, the inhibition (at 45 µM) is 73.8% [fluorescence artefact?] (active) and the inhibition (inhibition, at 15 µM) is 65.9%.

As to `C[N+](C)(C)CCC(=O)c1cccc2ccccc12`, the inhibition is 4.57% (inactive) (at 45 µM) and 3.36% (inhibition, at 15 µM).

On to `COc1ccccc1NC(=O)Nc1nc(-c2cccnc2)nc2ccccc12`, for which the inhibition by setting is: (at 45 µM) 7.9% (inactive); (inhibition, at 15 µM) 4.04%.

For `Oc1cc2c(c(Cl)c1O)CCNCC2c1ccccc1` (stereo not given), the inhibition is -1.88% (inactive) (at 45 µM) and 4.73% (inhibition, at 15 µM).

Take `CN1C(C)(C)CCCC1(C)C`: the inhibition was -1.09% (inactive) (at 45 µM) and -2.02% (inhibition, at 15 µM).

Turning to `CC(C)(C)c1ccc(S(=O)(=O)/C=C/C#N)cc1`, the inhibition by setting is: (at 45 µM) -4.31% (inactive); (inhibition, at 15 µM) -2.91%.

`OC[C@H]1O[C@@H](n2cnc3cncnc32)[C@H](O)[C@@H]1O`: the inhibition was -0.26% (inactive) (at 45 µM) and -1.71% (inhibition, at 15 µM).

Take `C[C@@H](NC(=O)/C(C#N)=C/c1ccc(O)c(O)c1)c1ccccc1`: the inhibition runs as follows: (at 45 µM) 2.49% (inactive); (inhibition, at 15 µM) 3.07%.

For `CCN1/C(=C/C(C)=O)Sc2ccc(OC)cc21`, the inhibition reads like this: (at 45 µM) 0.62% (inactive); (inhibition, at 15 µM) -1.25%.

As to `Oc1cc(O)c2c(c1)O[C@H](c1ccc(O)c(O)c1)[C@@H](O)C2`, the inhibition (at 45 µM) was 26.6% (inactive) and the inhibition (inhibition, at 15 µM) is 10.3%.

On to `COc1ccc(CCNC[C@@H](O)c2ccc(O)cc2)cc1OC`, for which the inhibition was 1.27% (inactive) (at 45 µM) and 1.3% (inhibition, at 15 µM).

Turning to `O=C1c2c(O)cc(O)cc2OC(c2ccc(O)c(O)c2)C1O` (stereo not given), the inhibition runs as follows: (at 45 µM) 7.88% (inactive); (inhibition, at 15 µM) 5.23%.

`CN(C)CCCN1c2ccccc2Sc2ccc(C(F)(F)F)cc21`: the inhibition runs as follows: (at 45 µM) 1.43% (inactive); (inhibition, at 15 µM) 1.81%.

Consider `N[C@@H](CC(=O)O)C(=O)O`, for which the inhibition was -5.55% (inactive) (at 45 µM) and -8.89% (inhibition, at 15 µM).

In the case of `COc1ccccc1CNCCCCCCNCCCCCCCCNCCCCCCNCc1ccccc1OC`, the inhibition reads like this: (at 45 µM) 10.9% (inactive); (inhibition, at 15 µM) 6.92%.

For the molecule `CN(C)CCOC(c1ccccc1)c1ccccc1`, the inhibition runs as follows: (at 45 µM) 0% (inactive); (inhibition, at 15 µM) 1.48%.

Consider `Cc1cccc(C)c1OCC(N)C(C)C` (stereo not given), for which the inhibition is -0.93% (inactive) (at 45 µM) and -1.42% (inhibition, at 15 µM).

In the case of `O=c1[nH]c2cc(Cl)c(Cl)cc2[nH]c1=O`, the inhibition runs as follows: (at 45 µM) -4.07% (inactive); (inhibition, at 15 µM) 3.65%.

For the molecule `OCCN1CCN(CC/C=C2/c3ccccc3Sc3ccc(C(F)(F)F)cc32)CC1`, the inhibition (at 45 µM) was 3.87% (inactive) and the inhibition (inhibition, at 15 µM) is 3.25%.

Regarding `C[n+]1cc2c3c(ccc2c2ccc4cc5c(cc4c21)OCO5)OCO3`, the inhibition is, setting by setting: (at 45 µM) 7.36% (inactive); (inhibition, at 15 µM) 3.96%.

`N=C(N)SCCc1cccc(CCSC(=N)N)c1`: the inhibition is -4.03% (inactive) (at 45 µM) and -3.18% (inhibition, at 15 µM).

With `CC(C)[N+](C)(CCOC(=O)C1c2ccccc2Oc2ccccc21)C(C)C`, the inhibition is, setting by setting: (at 45 µM) 7.96% (inactive); (inhibition, at 15 µM) 8.56%.

`NC(CCCP(=O)(O)O)C(=O)O` (stereo not given): the inhibition is, setting by setting: (at 45 µM) -8.81% (inactive); (inhibition, at 15 µM) -3.89%.

With `COc1ccccc1N1CCN(CCN(C(=O)c2ccc(I)cc2)c2ccccn2)CC1`, the inhibition (at 45 µM) was 10.1% (inactive) and the inhibition (inhibition, at 15 µM) worked out at 2.05%.

Take `CC1=C(CC(=O)O)c2cc(F)ccc2/C1=C\c1ccc(S(C)(=O)=O)cc1`: the inhibition is, setting by setting: (at 45 µM) 2.44% (inactive); (inhibition, at 15 µM) 2.34%.

Regarding `C=CCN1CCc2c(cc(O)c(O)c2Br)[C@@H](c2ccccc2)C1`, the inhibition is 2.69% (inactive) (at 45 µM) and 6.75% (inhibition, at 15 µM).

As for `COc1cc(/C=C(\C#N)C(=O)c2ccc(O)c(O)c2)cc(I)c1O`, the inhibition by setting is: (at 45 µM) 28.7% (inactive); (inhibition, at 15 µM) 13.7%.

Consider `CC1(C)CCC2=C(O1)c1ccccc1C(=O)C2=O`, for which the inhibition (at 45 µM) was 0.18% (inactive) and the inhibition (inhibition, at 15 µM) was -0.19%.

In the case of `O=S(=O)(O)C1CCNCC1`, the inhibition (at 45 µM) is 1.25% (inactive) and the inhibition (inhibition, at 15 µM) was 4.59%.

Consider `N=c1ccn2c(n1)OC1[C@@H](O)[C@@H](CO)O[C@H]12` (stereo not given in full), for which the inhibition runs as follows: (at 45 µM) -2.34% (inactive); (inhibition, at 15 µM) 1.25%.

With `CCOC(=O)Nc1ccc(NCc2ccc(F)cc2)nc1N`, the inhibition was -2.33% (inactive) (at 45 µM) and -0.39% (inhibition, at 15 µM).

Consider `O=c1c(O)c(-c2ccc(O)c(O)c2)oc2cc(O)cc(O)c12`, for which the inhibition is 59.6% (inactive) (at 45 µM) and 26.6% (inhibition, at 15 µM).

Regarding `NCC(O)C1CCCCCCC1` (stereo not given), the inhibition (at 45 µM) is -4.78% (inactive) and the inhibition (inhibition, at 15 µM) was 1.99%.

`Nc1ncnc2c1ncn2[C@@H]1O[C@H](C(=O)NC2CC2)[C@H](O)C1O` (stereo not given in full): the inhibition is -7.62% (inactive) (at 45 µM) and -0.92% (inhibition, at 15 µM).

Regarding `CC(=O)N1CCN(c2ccc(OC[C@H]3CO[C@](Cn4ccnc4)(c4ccc(Cl)cc4Cl)O3)cc2)CC1`, the inhibition runs as follows: (at 45 µM) -0.23% (inactive); (inhibition, at 15 µM) 1.67%.

For the molecule `NC(=NCc1ccc(Cl)c(Cl)c1)NC(=O)c1nc(Cl)c(N)nc1N`, the inhibition is 2.8% (inactive) (at 45 µM) and -1.44% (inhibition, at 15 µM).
